Screening data: PubChem BioAssay, National Center for Advancing Translational Sciences (NCATS)
A selection: hits, their analogues and other compounds. The true share with any hit is near 7.3%.
FLuc modulator: firefly luciferase modulation, counter-screen for miR-21 project; P08659; purified FLuc, Km substrates, luminescence inhibition; Potency, µM (series often up to 57.5 µM), for inactives: top-dose activity change, negative = inhibition, hits mostly inhibitors; 360,000 tested, 6.9% active;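 further: plate controls were vehicle for no effect and reference inhibitor for full effect; nearly all actives have a fitted effect of over 55% in size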
Target sequence (P08659 whole entry, looked up): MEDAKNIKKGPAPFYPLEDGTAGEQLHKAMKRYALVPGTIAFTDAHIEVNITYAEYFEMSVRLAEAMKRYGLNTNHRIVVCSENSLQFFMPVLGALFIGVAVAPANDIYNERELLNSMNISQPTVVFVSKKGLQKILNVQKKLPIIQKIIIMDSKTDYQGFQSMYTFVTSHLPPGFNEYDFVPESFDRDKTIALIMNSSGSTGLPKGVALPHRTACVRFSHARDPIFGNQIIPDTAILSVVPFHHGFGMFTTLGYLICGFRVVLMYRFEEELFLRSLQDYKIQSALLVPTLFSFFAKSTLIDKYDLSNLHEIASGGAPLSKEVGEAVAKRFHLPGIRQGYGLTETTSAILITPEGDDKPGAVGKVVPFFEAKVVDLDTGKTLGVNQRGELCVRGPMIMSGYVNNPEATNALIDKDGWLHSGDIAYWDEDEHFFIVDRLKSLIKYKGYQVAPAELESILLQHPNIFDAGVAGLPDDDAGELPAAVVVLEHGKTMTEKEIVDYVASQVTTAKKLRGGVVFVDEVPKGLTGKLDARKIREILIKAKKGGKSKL
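Purified P. pyralis luciferase, 10 nM final, with Km-level 10 uM D-luciferin and 10 uM ATP in 50 mM Tris acetate pH 7.5, 10 mM Mg acetate, 0.01% Tween-20, 0.05% BSA; 6-point qHTS titration about 60 µM downward; luminescence read.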
p53 reactivator: re-activators of mutant p53; Potency, µM (series often up to 92.2 µM), for the others: at the top dose activity change, positive = activation, actives largely listed as activators; H1299 p53-A138V BP100-luciferase reporter, luminescence, 24 h; AID 504706; 320,000 tested, 0.063% active; further: % of control where 0% means no effect; nearly all actives have a fitted effect of over 45% in size
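p53-null H1299 cells stably carrying temperature-sensitive p53-A138V and a BP100-luciferase reporter were pinned with compounds (4-point, 1:5 series) and held 24 hrs at 37 deg C. Luminescence was read 10 min after detection reagent.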
SMN2 splice enh: increases expression of the SMN2 splice variant; 210,000 tested, 2.8% active; Potency, µM (titrated, usually from 46.1 µM), for the others: at the top dose activity change, positive = activation, usual class: activators; HEK293 SMN2-luciferase splicing reporter, luminescence, 30-36 h; further: % of control where 0% means no effect; nearly all actives have a fitted effect of over 55% in size
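HEK293 cells carry an SMN2 […]–luciferase reporter in which exon 7 inclusion puts luciferase in frame. Cells were plated 10-12 h before compound addition, then incubated 30-36 h at 37C. ONE-Glo luminescence was read; sodium butyrate at 4.5 mM final served as control.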
ELG1 genotox: induces genotoxicity in HEK293T cells with luciferase-tagged ELG1; HEK293T ELG1-luciferase reporter, luminescence, 16 h; Potency, µM (top dose mostly 46 µM), for inactives: top-dose activity change, positive = activation, usual class: activators; 330,000 tested, 1.3% active; further: % of control where 0% means no effect; nearly all actives have a fitted effect of over 60% in size
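16 hr compound incubation (37 °C, 5% CO2) of HEK293T cells carrying luciferase-tagged ELG1; luciferase then measured by ONE-Glo luminescence after 30 min at RT.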
Rab9 promoter act: Rab9 promoter activation | Huh7 Rab9 promoter-luciferase reporter, luminescence, 24 h | Potency, µM (series often up to 9.22 µM), without a hit: at the top dose activation, negative = inhibition, usual class: activators | 320,000 tested, 2.8% active | AID 485297; further: % of control where 0% means no effect; nearly all actives have a fitted effect of over 60% in size
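Promoter activation is measured as luciferase luminescence in Huh7 cells stably transfected with a Rab9 promoter–luciferase construct, following 24 h compound exposure at 37 °C and 10 min reagent incubation at ambient temperature.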
NPC1 promoter act: activates the NPC1 promoter. Huh7 NPC1 promoter luciferase reporter, 24 h. Potency, µM (series often up to 9.22 µM), for the others: top-dose activation, hits mostly activators. 320,000 tested, 2.4% active; further: % of control where 0% means no effect; nearly all actives have a fitted effect of over 60% in size
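Huh7 cells stably carrying NPC1 promoter–luciferase, plated in Opti-MEM with 10% FBS for 2 h, were exposed to compound in DMSO for 24 h at 37 °C; luciferase reagent was added for 10 min and luminescence read.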
Starred values were filed as active, the others as inactive; ? = inconclusive; . = no result given; [ ] = another dose, or the depositor's remark. The call rests on the fitted dose curve; in most records, active means well fitted curve in the direction sought with a large enough effect; inconclusive means small, poorly fitted or top-dose-only effect, or another doubt; inactive means no such curve, though single readings can be large; an effect the other way counts as inactive or inconclusive. Potency means the concentration at half of the fitted maximal effect.

SMILES	FLuc modulator	p53 reactivator	SMN2 splice enh	ELG1 genotox	Rab9 promoter act	NPC1 promoter act
Nc1nc(CSc2ccccn2)nc(Nc2ccccc2)n1	9.53µM*	?	11.2µM*	?	1.41µM*	2.82µM*
Cc1cccnc1Nc1nc(-c2ccc(F)cc2)cs1	2.69µM*	.	.	13µM*	2.82µM*	1.41µM*
Cc1occc1C(=O)N/N=C/C=C/c1ccc(N(C)C)cc1	23.9µM*	17.1%	.	?	2.51µM*	4.47µM*
Cc1cccc(-c2cc3nc(C)cc(N4CC(C)CC(C)C4)n3n2)c1 (stereo unspecified)	-6.6%	0.9%	-3.6%	-5.8%	-5.0%	1.6%
O=C(Nc1ccccc1)N1CCc2ccccc2C1	21.3µM*	?	14.1µM*	14.8%	3.98µM*	?
O=C(/C=C/c1ccccc1Cl)NCc1ccccc1	?	-2.9%	15.9%	14.0%	29.5%	2.6%
CCCCn1c(=O)c2oc3ccccc3c2n(Cc2ccc(OC)cc2)c1=O	-0.6%	.	.	.	.	.
O=C(NC(=S)NC1CCCCCC1)c1cncc(Br)c1	?	?	15.8µM*	?	19.6%	?
CCOc1ccccc1CNC(=O)Cn1nc(C)c2nn(-c3ccc(Cl)cc3)c(C)c2c1=O	3.4%	.	.	.	.	.
CCCCOc1ccc(OC(=O)c2sc3ncn(Cc4cccc(F)c4)c(=O)c3c2C)cc1	1.6%	.	.	.	.	.
C[N+](C)(C)CC(=O)N/N=C\c1ccncc1	.	.	-6.3%[9.22 µM]	.	.	.
O=C(Cc1ccc(NC2=NC3CS(=O)(=O)CC3S2)cc1)NCCc1ccccc1 (stereo unspecified)	-1.8%	1.5%	.	5.7%	0.8%	1.6%
S=C1CCC(c2ccc(Cl)cc2)=NN1c1ccccc1	-1.3%	5.8%	.	-2.5%	-0.7%	2.2%
COC(=O)Nc1ccc(SCC(=O)c2ccccc2)cc1	19µM*	8.8%	14.3%	11.6%	?	17.2%
CC(C)C[C@@H](C(=O)O)N(Cc1cccc(CN([C@@H](CC(C)C)C(=O)O)S(C)(=O)=O)c1)S(C)(=O)=O	2.8%	12.1%	.	4.5%	0.8%	-4.2%
COc1cccc(NC(=O)COc2ccc(C)cc2)c1	12µM*	?	-51.4%	?	11.9%	-2.2%
CCOc1ccccc1NC(=O)Nc1ccc2nc(N3CCN(C)CC3)cc(C)c2c1	5.36µM*	.	.	.	.	.
Cc1cc(OCc2cc(C(=O)N(C)Cc3ccccn3)no2)cc(C)c1Cl	12µM*	2.8%	.	?	3.98µM*	3.98µM*
CS(=O)(=O)c1nsc2nc(=O)c(/C=C3\C=Nc4ccccc43)c(N)n12	15.1µM*	1.5%	3.0%	4.4%	1.3%	-0.7%
Cc1ccn2c(=O)c(C(=O)NCCc3ccccc3)c(O)nc2c1	3.2%	.	6.4%	.	.	.
COc1ccc(C(=O)C2CCCN(C3Cc4ccccc4C3)C2)c(OC)c1 (stereo unspecified)	26.9µM*	6.0%	.	24.3%	?	29.7%
COc1cc(C(=O)N(CCN(C)C)CC2CCCN(Cc3ccccc3F)C2)ccc1C (stereo unspecified)	-0.5%	-8.9%	.	-0.1%	-0.3%	0.1%
CCN(CC)S(=O)(=O)c1ccc(C(=O)Nc2nc3ccc(Cl)cc3s2)cc1	0.3%	.	.	.	.	.
O=C(NC1CC1)c1ccc(-c2nc3ccccc3s2)s1	0.151µM*	-7.6%	0.501µM*	0.259µM*	0.316µM*	0.398µM*
CCC1(C)CC(c2nc(-c3ccc(OC)cc3)cs2)CCS1 (stereo unspecified)	-10.4%	12.5%	-35.9%	0.1%	-3.8%	-1.4%
SMILES	FLuc modulator	p53 reactivator	SMN2 splice enh	ELG1 genotox	Rab9 promoter act	NPC1 promoter act
COc1ccc(OCc2cc(C(=O)NCCN3CCCC(O)C3)no2)c(Cl)c1 (stereo unspecified)	?	15.9%	.	2.6%	-2.1%[1.84 µM]	1.9%
COc1ccccc1NC(=O)CSc1nc2c(oc3ccccc32)c(=O)n1-c1ccc(C)cc1	-8.8%	.	-8.0%	.	.	.
CCCCOC(=O)Nc1nnc(/C=C/c2ccc(OC)cc2)s1	?	-3.6%	-4.0%	2.5%	-1.0%	-4.3%
N#C/C(=C\c1ccc(-c2nc3ccccc3s2)o1)C(N)=O	2.69µM*	4.9%	.	18.4%	?	3.16µM*
COc1ccc(Br)cc1C1C(C(=O)Nc2ccc(C)cc2C)=C(C)Nc2ncnn21 (stereo unspecified)	-3.1%	.	-5.0%	.	.	.
CCOc1ccc2nc(NC(=O)CS(=O)(=O)c3ccc(Cl)cc3)sc2c1	-2.8%	.	.	.	.	.
COc1cccc(C(=O)Nc2ccc(NC(=O)c3ccco3)nc2)c1	21.3µM*	?	?	19.0%	4.47µM*	?
CCc1ccc(Nc2cc(C(=O)NCCCN3CCOCC3)c3ccccc3n2)cc1	19µM*	-0.8%	-6.0%	-11.8%	6.8%	-0.8%
COc1ccc(Cn2c(C(=O)O)c(CNCC(C)c3ccccc3)c3ccc(OC)cc32)cc1 (stereo unspecified)	-6.9%	.	.	.	.	.
O=C(/C=C/c1ccc(F)cc1)NC(=S)N1CCN(c2ccccn2)CC1	21.3µM*	16.2%	.	9.5%	2.51µM*	?
Cc1ccc(N2CC(C(=O)NCc3nnnn3-c3ccc(C)c(C)c3)CC2=O)cc1C (stereo unspecified)	6.2%	.	.	.	.	.
COc1ccc(Cl)cc1Nc1nc(N)c2ccccc2n1	16.9µM*	-1.1%	.	3.9%	20.5%	?
CN(C(=O)/C=C/c1cnc2ccccc2c1)C1CCCCC1	4.26µM*	9.8%	3.16µM*	-0.9%	1.12µM*	1.58µM*
C=CCN(CC=C)C(=O)CN1C(=O)NC(Cc2c[nH]c3ccccc23)C1=O (stereo unspecified)	-0.8%	0.9%	.	-1.0%	-2.6%	-6.1%
COc1ccc(Sc2ccc(/C=C3\C(=O)NN(c4ccccc4)C3=O)o2)cc1	-17.4%	4.9%	0.2%	3.6%	-6.6%	-2.8%
Cc1ccsc1/C=N/NC(=O)c1ccco1	?	?	24.4%	12.9%	16.7%	15.3%
Nc1c(C(=O)O)cnc2c(-c3ccc(Cl)cc3)cnn12	3.01µM*	?	11.2µM*	?	1µM*	1.41µM*
CCN1C(=O)c2cccc3c(S(=O)(=O)Nc4ccccc4)ccc1c23	-4.7%	-9.1%	20µM*	?	-5.4%	-5.0%
CC(=O)Oc1ccc2c(=O)c(-c3nc4ccccc4s3)coc2c1	1.07µM*	?	12.6µM*	?	1.26µM*	1.26µM*
Oc1ccc(-c2nc3ccccc3s2)cc1	1.9µM*	8.3%	.	3.66µM*	2.82µM*	2.82µM*
Cc1cc(NC(=O)c2coc(=O)c(Br)c2)ccc1C(C)C	5.36µM*	?	.	?	?	18.5%
CCc1ccc(NC(=O)C2=C(C)C(=O)OC23CCCCC3)cc1	-0.3%	.	-6.2%	.	.	.
COc1ccc(-n2nc(C(=O)NCC(=O)N3CCCC(C)C3)c3ccccc3c2=O)cc1Cl (stereo unspecified)	5.36µM*	16.2%	.	-2.3%	-0.9%	-2.4%
